# Sfp PPTase inh – blocks B. subtilis Sfp PPTase activity. hit rate 3.5% among 310,000. Q9F4F7. Biochemical Sfp PPTase activity, qHTS. AID 1490. Potency, µM, for inactives: largest response in the series, negative = inhibition, actives largely listed as inhibitors;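 also: the enzyme is Sfp with the accession as filed and its product quenches rhodamine fluorescence; 0% = enzyme reaction without inhibitor and -100% = no enzyme wells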
#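 Fluorescence-quenching assay: 15 nM Sfp-PPTase preincubated 15 min at room temperature with compound, then 5 uM rhodamine-CoA and 12.5 uM BHQ-2-labelled YbbR peptide added. Fluorescence (ex 525/em 598 nm) read at start and after 30 min; difference gives rate.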
# JMJD2A Tudor inh – JMJD2A Tudor domain (human) inhibition; O75164; AlphaScreen JMJD2A-Tudor / H3K4me3 peptide binding; Potency, µM (top dose mostly 114 µM), inactives show top-dose activity change, negative = inhibition, hits mostly inhibitors; hit rate 4.4% among 390,000; also: % is scaled to controls: 0 for no effect and ±100 for the full control effect; nearly all actives have a fitted effect of over 50% in size
# G9a block – G9a (human) methyltransferase inhibition. Q96KQ7. Potency, µM (top dose mostly 102 µM), for inactives: at the highest dose activity, negative = inhibition, most hits filed as inhibitors. hit rate 8.8% among 350,000. G9a H3K9 monomethylation, AlphaScreen, 2 h; also: % is scaled to controls: 0 for no effect and ±100 for the full control effect; nearly all actives have a fitted effect of over 75% in size
# Target sequence (Q96KQ7 913-1193 limits assumed): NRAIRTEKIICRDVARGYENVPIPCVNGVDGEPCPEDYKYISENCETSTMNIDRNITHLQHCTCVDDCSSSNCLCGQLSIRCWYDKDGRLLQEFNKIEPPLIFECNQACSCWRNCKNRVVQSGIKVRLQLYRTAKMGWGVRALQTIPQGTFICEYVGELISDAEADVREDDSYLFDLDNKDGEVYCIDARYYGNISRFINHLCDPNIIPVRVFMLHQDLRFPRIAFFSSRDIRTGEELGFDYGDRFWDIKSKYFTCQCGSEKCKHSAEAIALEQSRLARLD
#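 Readings reflect AlphaScreen signal from monomethyl-H3K9 antibody detection. HMT at 20 nM; substrate b-H3K9 500 nM; cofactor SAM 20 uM; 2 h RT reaction; compounds tested as titrations in qHTS with 15 min preincubation.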
# L3MBTL1 block – L3MBTL1 (human) inhibition. AID 485360. Potency, µM (top dose mostly 57.1 µM), for the others: at the highest dose activity, negative = inhibition, usual class: inhibitors. hit rate 0.66% among 230,000. Q9Y468. AlphaScreen L3MBTL1–H3K9me1 peptide binding; also: % is scaled to controls: 0 for no effect and ±100 for the full control effect; nearly all actives have a fitted effect of over 60% in size
#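 L3MBTL1 (50 nM) pre-complexed 30 min with biotinylated H3(1-15)K9me1 peptide (75 nM), then compounds added for 30 min at room temperature; AlphaScreen streptavidin donor/nickel chelate acceptor beads (10 ug/mL final) read after 30 min dark incubation.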
# HP1b chromo inh – HP1-beta chromodomain-methylated histone interaction inhibition | P83916 | AlphaScreen HP1-beta / biotin-H3K9me3 peptide binding | Potency, µM (highest dose often 114 µM), for inactives: at the top dose activity change, negative = inhibition, most hits filed as inhibitors | hit rate 0.56% among 390,000 | AID 540317; also: nearly all actives have a fitted effect of over 70% in size
# Target sequence (P83916 whole entry, looked up): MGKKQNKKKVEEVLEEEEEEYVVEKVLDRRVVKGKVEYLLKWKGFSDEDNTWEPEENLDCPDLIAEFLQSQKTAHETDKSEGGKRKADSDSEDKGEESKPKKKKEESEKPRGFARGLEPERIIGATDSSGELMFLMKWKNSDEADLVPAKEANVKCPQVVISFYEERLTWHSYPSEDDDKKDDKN
#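 Compound inhibition of the preformed complex between 50 nM HP1-beta and 50 nM biotinylated H3K9me3 peptide was read by AlphaScreen. Buffer was PBS pH 7.4 with 0.01% Tween-20. Incubations ran 30 min at room temperature, with 10 ug/mL donor/acceptor beads.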
# BAZ2B block – BAZ2B (human) inhibition. Q9UIF8. Potency, µM (top dose mostly 114 µM), inactives show at the highest dose activity change, negative = inhibition, usual class: inhibitors. AlphaScreen BAZ2B-H3K14Ac peptide displacement. AID 504333. hit rate 4.4% among 360,000; also: % is scaled to controls: 0 for no effect and ±100 for the full control effect; nearly all actives have a fitted effect of over 60% in size
#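 Multi-concentration screen (max 110 uM) measuring displacement of acetylated histone H3 peptide from BAZ2B by AlphaScreen, using 50 nM protein, 50 nM peptide and 10 ug/mL streptavidin donor plus Ni-chelate acceptor beads.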
# * = called active by the depositor; ? = inconclusive; . = no result shown; ! = a repeat was not active; [ ] = another dose, or the depositor's remark. An excerpt weighted towards active compounds, which were near 12% of everything screened. Calls follow the shape of the dose curve; as a rule, active = well fitted curve in the direction sought with a large enough effect; inconclusive = small, poorly fitted or top-dose-only effect, or another doubt; inactive = no such curve, though single readings can be large; an effect the other way counts as inactive or inconclusive. Potency is read from the fitted curve at half-maximal effect.
SMILES,Sfp PPTase inh,JMJD2A Tudor inh,G9a block,L3MBTL1 block,HP1b chromo inh,BAZ2B block
CCN1CCCC1Cn1c(-c2ccccc2)nc2c(N(CCOC)CCOC)nc(C)nc21 (stereo unspecified),18.5%,.,.,.,.,.
COc1cccc(C(=O)Nc2ccccc2OCc2cc(=O)n3cc(C)ccc3n2)c1,.,-6.5%,5.1%[59 µM],.,13.8%[57 µM],8.4%
CCN(CC)c1ccc(-n2cc3c(=O)n(C)c(=O)n(C)c3c2)cc1,-11.6%,56.2µM*,-39.1%[12.7 µM],?,31.6µM*,31.6µM*
Cc1ccc(NS(=O)(=O)c2cc3c(cc2N(C)C)CCC(=O)N3)cc1C,.,-34.8%,.,.,.,.
COc1cccc(-c2nc(NC(C)(C)C)c3ccccc3n2)c1O,?,?,?,-19.7%,-10.5%,?
CC(C)[C@H](NC(=O)c1ccccc1)C(=O)OCc1nc2scc(-c3ccccc3)c2c(=O)[nH]1,1.3%,16.3%,-6.4%[12.7 µM],2.9%,20.4%,-28.9%
CC(C)(C)N1C(=O)c2ccc(C(=O)O)cc2C1=O,16.8%,-5.2%,55.5%[59 µM],1.8%,27.4%,0.9%
COc1ccc(Cl)cc1NC(=O)Cn1cnc2c1c(=O)n(C)c(=O)n2C,.,-8.8%,-2.7%[59 µM],.,47.6%,-0.3%
COc1ccc(OCCCn2ccnc2)cc1,?,0.891µM*,-50.2%[2.33 µM],.,15.8µM*,22.4µM*
CCCCCCOc1cccc(N)c1,17.9%,-33.8%,?,2.6%,5.4%,-36.5%
CCc1cc2c(nc1CC)CCN(CC/C(C)=N/O[C@@H](C)CN1CCCc3nc(C)c(C)cc31)C2,-6.1%,.,.,.,.,.
NC(=O)c1ccccc1NC(=O)CCc1ccccc1,13.3%,-14.1%,26.3%[59 µM],2.5%,27.2%,-6.5%
Brc1cccc(OCCn2ccnc2)c1,56.2µM*,3.55µM*,8.91µM*,.,-15.6%,39.8µM*
Cc1ccc(NC(=O)C(=O)NN)cc1,5.3%,-13.0%,50.1µM*,-6.4%,19.4%,?
O=C(c1ccc2ccccc2c1)N1CCN(Cc2ccccc2)CC1,3.5%,-9.3%,-2.4%,.,-2.5%,-7.9%
COCCNC(=O)/C(C#N)=C/c1ccccc1Br,4.6%,17.8µM*,4.2%,1.0%[11.4 µM],-3.4%,-13.0%
CC(Sc1nc(C(C)(C)C)cc(-c2ccccc2)c1C#N)C(=O)Nc1ccccc1 (stereo unspecified),14.1µM*,-0.7%[57.1 µM],7.94µM*,-1.5%,?,7.6%
O=C(NCC(c1ccco1)N1CCc2ccccc21)c1ccccc1F (stereo unspecified),.,?,56.2µM*,-8.6%,?,?
O=C(Nc1ccc(-c2cn3c(n2)SCC3)cc1)c1ccc2c(c1)OCO2,14.2%,-2.5%,3.7%,-5.9%,20.8%,-12.9%
CC1CN(S(=O)(=O)c2cccc(C(=O)OCC(=O)c3cccs3)c2)CC(C)O1 (stereo unspecified),1.4%,-20.1%,-11.9%[59 µM],.,24.8%,-0.3%
O=C(O)/C=C/c1ccc(O)c(O)c1,56.2µM*!,?,10.6µM*,?,13.0%,?
CCOC(=O)/C=C/C(=O)Nc1cc(S(=O)(=O)Nc2ccc(OC)cc2)ccc1N1CCOCC1,.,-17.2%,44.7µM*,-7.2%,24.4%,7.9%
Oc1ccc(C(=S)N2CCN(Cc3ccccc3)CC2)cc1,15.8µM*,?,2.24µM*,.,?,-24.8%
C=C(C)C(=O)Oc1ccc(N=Nc2ccc(C)cc2)ccc1=O,.,3.55µM*,.,.,10µM*,.
Cc1nc(N2CCCC2)ncc1C(=O)N1CCN(c2ccccc2F)CC1,.,8.3%,2.8%[12.7 µM],.,28.8%,-11.9%
SMILES,Sfp PPTase inh,JMJD2A Tudor inh,G9a block,L3MBTL1 block,HP1b chromo inh,BAZ2B block
Cc1ccc(CNC(=O)CN(C)S(=O)(=O)c2ccc3c(c2)c(=O)n(C)c(=O)n3C)cc1,.,-12.5%,-7.3%[59 µM],.,27.2%,-14.5%
Cc1ccc2cc(N)ccc2n1,6.0%,-12.8%,.,-9.5%,6.7%,-12.2%
COc1ccc(-c2noc(COc3cc(C)c(Br)c(C)c3)n2)cc1OC,.,12.7%,18.3%[59 µM],.,47.3%,7.7%
Cc1nn(-c2ccccc2)c(C)c1/C=N\N1CCN(c2ccc(Cl)cc2)CC1,25.1µM*,28.2µM*,?,3.8%,?,31.6µM*
C=C1c2ccccc2O[C@H](C(=O)OCC)[C@@H]1C1CCCCC1 (tested in a mixture with another compound),-26.2%,.,68.4%,.,.,.
CC12CCC(=O)N1C(C(=O)Nc1nc3ccc(Cl)cc3s1)CS2 (stereo unspecified),.,?,44.7µM*,5.7%,8.1%,-33.0%
COc1ccc(CNC(=O)Cc2c(C)c3ccc(O)cc3oc2=O)cc1,.,0.0%,3.9%[59 µM],.,29.8%,-1.6%

# Bioassay records: PubChem BioAssay, National Center for Advancing Translational Sciences (NCATS)
